Measurements as given in PubChem BioAssay (NCATS).
Inconclusive results are not listed. Calls follow the shape of the dose curve; as a rule, active = well fitted curve in either direction with a large enough effect (not every such curve was filed as active); inconclusive = small, poorly fitted or top-dose-only effect, or another doubt; inactive = flat fitted curve, though single readings scatter.

target: Mitogen-activated protein kinase 10 (Mus musculus) (UniProt Q61831); assay: JNK3 AlphaScreen Assay (AID 530); conditions: JNK3 lysate, c-Jun phosphorylation; series mostly up to 57.1 µM; activity change, negative = inhibition: at the top concentration;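 also: kinase came from lysate of stimulated human HepG2 cells; signal reports phosphorylation of biotinylated GST-cJun 1-79 at Ser73 with 10 µM ATP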
How it was run: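 Activity was read by AlphaScreen after JNK3-containing HepG2 lysate (cytokine pre-activated) phosphorylated biotinylated GST-cJun with 10 uM ATP at room temperature. Phospho-Ser73 cJun antibody with Protein-A acceptor beads provided detection.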
% is scaled to controls: 0 for no effect and ±100 for the full control effect.

Activity change, negative = inhibition, inactive:
O=C(c1ccncc1)N1CCC2(CCCN(c3ncccn3)C2)CC1 -3.54%
Cn1c(=O)c(-c2cc(F)cc(F)c2)nc2cnc(Oc3cccc(Cl)c3)nc21 -12.1%
O=C(c1cnccn1)N1CCC2(CCCN(c3ccncc3)C2)CC1 0.967%
COc1ccc(Oc2ncc3ncc(=O)n(Cc4cccc(OC)c4)c3n2)cc1 -2.47%
O=C(Oc1ccccc1)N1CCC[C@@]2(CCN(c3ccccc3)C2)C1 3.92%
O=C(c1csnn1)N1CCC[C@@]2(CCN(c3ccccc3)C2)C1 -21.4%
N#CCCn1c(=O)cnc2cnc(Nc3ccccc3)nc21 -15.6%
O=C(c1ccco1)N1CCC2(CC1)CCN(c1ccccn1)CC2 -2.17%
O=C(c1cccc(F)c1)N1CCC2(CC1)CCN(c1ccccn1)CC2 2.41%
O=c1c(CCc2ccccc2)nc2cnc(Nc3ccccc3)nc2n1Cc1cccs1 -5.47%
CCNc1ncc2nc(-c3cccs3)c(=O)n(-c3ccc(OC)cc3)c2n1 8.34%
CC(=O)N1CCC2(CCN(Cc3ccc(C#N)cc3)CC2)CC1 -13.8%
COc1ccc(C(=O)N2CCC3(CCCN(Cc4nccs4)C3)CC2)cc1 -2.92%
Cc1cccc(CNc2cc(-c3ccccc3C)ncn2)c1 15.9%
N#Cc1ccc(CN2CCC3(CC2)CCN(C(=O)c2cnccn2)CC3)cc1 -0.462%
O=C(Nc1ccccc1)N1CCCC2(CCN(C(=O)c3cccc(F)c3)CC2)C1 -9.1%
O=c1c(-c2ccc(F)c(F)c2)nc2cncnc2n1Cc1ccccc1 -22.7%
COc1ccc(C(=O)N2CCC3(CCCN(c4ccccc4)C3)CC2)cc1 -17.3%
